Measured values taken from PubChem BioAssay.
For some assays here: Results with a measured potency or affinity are listed apart. The source made the active and inactive calls.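 The calls were made as follows, unless noted: active = membrane potential signal rise above negative control mean plus 3 SD in both duplicates, also active in the earlier TRPC4 screen; inactive = the rest.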

How the values were obtained:
[1] = test system: TRPC4 beta (transient receptor potential cation channel C4), mouse; assay: activators of mouse TRPC4 channel, confirmation, cell-based, Fluo4 calcium, HEK293 TRPC4beta/mu-opioid, duplicates, 10 µM (AID 2426;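 active = fluorescence ratio normalized to control raised more than 50% in primary screen plus both repeat runs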;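 as to activation: percent rise of integrated ratio over buffer wells lacking compound which define 0%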); details: Fluo4 calcium fluorescence, at 10 µM; active compounds read high
[2] = test system: transient receptor potential cation channel C4 beta (TRPC4), mouse; assay: activators of mouse TRPC4 channel, confirmation, cell-based, second round, Fluo4, HEK293 TRPC4beta/mu-opioid, 1 µM (AID 2461;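 active = primary screen active and over 50% activation in each of two duplicate runs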;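 as to activation: 0% = wells without test compound as baseline of integrated fluorescence ratio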); details: Fluo4 calcium fluorescence, at 1 µM; active compounds read high
[3] = test system: TRPC4 (transient receptor potential cation channel C4 beta), mouse; assay: positive allosteric modulators of mouse TRPC4, confirmation, cell-based, second round, Fluo-4, HEK293 TRPC4beta/mu-opioid, 1 µM (AID 2554;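 active = primary screen hit whose fluorescence ratio, in both repeats, exceeds the weak agonist control mean by 3 SD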); details: DAMGO EC20, Fluo-4 calcium flux, at 1 µM; active compounds read high
[4] = test system: TRPC4 beta (transient receptor potential cation channel C4), mouse; assay: positive allosteric modulators of mouse TRPC4, confirmation, cell-based, Fluo-4, HEK293 TRPC4beta/mu-opioid (AID 2555;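 active = primary screen hit whose calcium fluorescence ratio, in both repeats, exceeds the weak agonist control mean by 3 SD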); details: DAMGO EC20, Fluo-4 calcium flux, at 10 µM; active compounds read high
[5] = target: Short transient receptor potential channel 4 (Mus musculus) (UniProt Q9QUQ5); assay: inhibitors of mouse TRPC4 channel, confirmation, cell-based, Fluo4, HEK293 TRPC4beta/mu-opioid (AID 2636;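 active = calcium signal cut by more than 3 SD below the full-agonist control yet still positive, in both repeats and the earlier primary screen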); details: DAMGO, Fluo4 calcium flux, at 10 µM; active compounds read high
[6] = target: Short transient receptor potential channel 4 (Mus musculus) (UniProt Q9QUQ5); assay: inhibitors of mouse TRPC4 channel, confirmation, cell-based, second round, Fluo4, HEK293 TRPC4beta/mu-opioid, 1 µM (AID 2637;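 active = calcium signal ratio cut to more than 3 SD under the fully stimulated control mean yet still positive, in both repeats and the primary screen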); details: Fluo4 calcium flux, DAMGO, at 1 µM; active compounds read high
[7] = target: Short transient receptor potential channel 4 (Mus musculus) (UniProt Q9QUQ5); assay: TRPC4 positive allosteric modulators, dose response, cell-based, HEK293 TRPC4/mu-opioid, Fluo-4 calcium, EC20 DAMGO (AID 434941;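 active = earlier screen potentiator hit that boosts the TRPC4 ion channel at some dose, with a dose response; inactive = no potentiation, no dose response, or not a prior hit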;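 also: calcium entry triggered by an EC20 dose of DAMGO at the co-expressed mu-opioid receptor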)
[8] = target: Short transient receptor potential channel 4 (Mus musculus) (UniProt Q9QUQ5); assay: mouse TRPC4 channel inhibitors, dose response, cell-based, HEK293 TRPC4/mu-opioid, Fluo-4 calcium (AID 434942;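 active = primary screen inhibitor hit that blocks the TRPC4 channel at some tested dose, yielding a dose curve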)
[9] = target: Short transient receptor potential channel 6 (Mus musculus) (UniProt Q61143); assay: inhibition of mouse TRPC6 channel, confirmation, selectivity assay for TRPC4 inhibitor project, cell-based, HEK293, membrane potential dye, duplicate (AID 434948;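 active = active in primary screen and both duplicates, each dropping signal beyond three positive-control SD with fluorescence still positive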); details: HEK293 TRPC6, membrane potential dye fluorescence, at 10 µM, stimulated with maximal-effect acetylcholine; active compounds read high
[10] = target: Short transient receptor potential channel 6 (Mus musculus) (UniProt Q61143); assay: activation of mouse TRPC6 channel, confirmation, selectivity assay for TRPC4 activator project, cell-based, HEK293, membrane potential dye, duplicate (AID 434950); details: HEK293 TRPC6, membrane potential fluorescence, at 10 µM; active compounds read high;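 as to activation: 0% = buffer only wells and 100% = acetylcholine maximal-effect wells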
[11] = target: Short transient receptor potential channel 6 (Mus musculus) (UniProt Q61143); assay: TRPC6 potentiation by TRPC4 potentiator hits, confirmation, selectivity assay for TRPC4 potentiator project, HEK293 cells, membrane potential dye, duplicate (AID 434952;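 active = compound raising the membrane signal above positive-control mean plus 3 SD in both repeats, and a primary screen hit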); details: HEK293 TRPC6, membrane potential dye fluorescence, at 10 µM, maximal acetylcholine added after compound; active compounds read high
[12] = target: Short transient receptor potential channel 4 (Mus musculus) (UniProt Q9QUQ5); assay: calcium flux activators in TRPC4/5HT1a cells, counter-screen for TRPC4 activator project, cell-based, second counter screen, HEK293 TRPC4/5HT1a, Fluo-4 (AID 434977;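 active = calcium signal rise above buffer-control mean plus 5 SD in both duplicates, and also a hit in the primary screen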;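 as to activation: plate controls were assay buffer for no effect and maximal serotonin response for full effect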); details: Fluo-4 calcium flux, at 10 µM; active compounds read high
[13] = calcium flux inhibitors in TRPC4/5HT1a cells, confirmation, counter-screen for TRPC4 inhibitor project, cell-based, second counter screen, HEK293 TRPC4/5HT1a, Fluo-4 (AID 434978;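 active = primary screen active whose calcium signal fell more than 3 SD beyond the full-serotonin control mean in both duplicate plates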;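 also: serotonin given first at submaximal then at maximal dose after compound preincubation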); details: Fluo-4 calcium flux, at 10 µM, serotonin added to trigger calcium flux; active compounds read high
[14] = test system: TRPC4 (mouse), co-expressed with 5HT1a in HEK293; assay: calcium flux potentiators in TRPC4/5HT1a cells, confirmation, counter-screen for TRPC4 potentiator project, cell-based, second counter screen, HEK293 TRPC4/5HT1a, Fluo-4 (AID 434979;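 active = signal rise over 3 SD above mean of control wells given weak agonist, in both repeats and first screen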); details: Fluo-4 calcium flux, at 10 µM, serotonin added at its EC20 dose; active compounds read high
[15] = calcium flux activation in mu-opioid HEK293 cells, confirmation, counter-screen for TRPC4 activator project, cell-based, HEK293 mu-opioid receptor line (AID 449723;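 active = hit in primary screen, with calcium signal over 5 SD above buffer well mean in both duplicates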;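 also: counter screen cells carry the mu-opioid receptor alone and lack TRPC4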); details: Fluo-4 calcium fluorescence, at 10 µM; active compounds read high
[16] = calcium flux enhancement in mu-opioid HEK293 cells, confirmation, counter-screen for TRPC4 allosteric potentiator project, cell-based, HEK293 mu-opioid receptor line (AID 449724;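 active = calcium signal rise more than 3 SD above the low-dose agonist control mean, in both duplicate plates and the primary screen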); details: Fluo-4 calcium flux, at 10 µM, compound added before EC20 DAMGO stimulus; active compounds read high

Sequence of Short transient receptor potential channel 4 (Mus musculus) (Q9QUQ5 whole entry, looked up): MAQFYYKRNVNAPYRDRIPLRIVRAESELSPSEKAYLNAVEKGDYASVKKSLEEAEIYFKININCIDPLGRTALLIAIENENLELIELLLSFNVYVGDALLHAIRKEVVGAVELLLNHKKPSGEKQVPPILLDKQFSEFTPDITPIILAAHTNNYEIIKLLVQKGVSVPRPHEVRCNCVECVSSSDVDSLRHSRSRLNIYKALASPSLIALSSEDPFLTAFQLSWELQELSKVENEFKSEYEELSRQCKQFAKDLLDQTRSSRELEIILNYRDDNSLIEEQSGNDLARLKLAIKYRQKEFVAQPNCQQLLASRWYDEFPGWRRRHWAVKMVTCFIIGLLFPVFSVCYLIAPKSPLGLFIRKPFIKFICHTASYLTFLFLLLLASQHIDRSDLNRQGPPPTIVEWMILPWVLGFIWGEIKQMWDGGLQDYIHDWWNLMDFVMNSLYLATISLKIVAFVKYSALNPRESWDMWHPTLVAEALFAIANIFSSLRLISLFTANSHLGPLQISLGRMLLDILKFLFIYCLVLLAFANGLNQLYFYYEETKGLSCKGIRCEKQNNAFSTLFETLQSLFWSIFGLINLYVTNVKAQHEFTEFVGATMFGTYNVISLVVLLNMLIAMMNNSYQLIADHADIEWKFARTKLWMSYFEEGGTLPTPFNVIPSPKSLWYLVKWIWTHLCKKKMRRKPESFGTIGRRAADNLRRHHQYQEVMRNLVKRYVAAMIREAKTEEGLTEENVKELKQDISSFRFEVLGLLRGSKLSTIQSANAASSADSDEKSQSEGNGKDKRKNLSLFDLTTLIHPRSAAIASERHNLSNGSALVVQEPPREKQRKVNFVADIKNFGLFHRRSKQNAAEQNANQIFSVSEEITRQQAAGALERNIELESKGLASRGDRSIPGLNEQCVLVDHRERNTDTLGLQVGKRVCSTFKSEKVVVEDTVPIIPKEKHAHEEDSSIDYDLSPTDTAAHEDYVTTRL
Sequence of Short transient receptor potential channel 6 (Mus musculus) (Q61143 whole entry, looked up): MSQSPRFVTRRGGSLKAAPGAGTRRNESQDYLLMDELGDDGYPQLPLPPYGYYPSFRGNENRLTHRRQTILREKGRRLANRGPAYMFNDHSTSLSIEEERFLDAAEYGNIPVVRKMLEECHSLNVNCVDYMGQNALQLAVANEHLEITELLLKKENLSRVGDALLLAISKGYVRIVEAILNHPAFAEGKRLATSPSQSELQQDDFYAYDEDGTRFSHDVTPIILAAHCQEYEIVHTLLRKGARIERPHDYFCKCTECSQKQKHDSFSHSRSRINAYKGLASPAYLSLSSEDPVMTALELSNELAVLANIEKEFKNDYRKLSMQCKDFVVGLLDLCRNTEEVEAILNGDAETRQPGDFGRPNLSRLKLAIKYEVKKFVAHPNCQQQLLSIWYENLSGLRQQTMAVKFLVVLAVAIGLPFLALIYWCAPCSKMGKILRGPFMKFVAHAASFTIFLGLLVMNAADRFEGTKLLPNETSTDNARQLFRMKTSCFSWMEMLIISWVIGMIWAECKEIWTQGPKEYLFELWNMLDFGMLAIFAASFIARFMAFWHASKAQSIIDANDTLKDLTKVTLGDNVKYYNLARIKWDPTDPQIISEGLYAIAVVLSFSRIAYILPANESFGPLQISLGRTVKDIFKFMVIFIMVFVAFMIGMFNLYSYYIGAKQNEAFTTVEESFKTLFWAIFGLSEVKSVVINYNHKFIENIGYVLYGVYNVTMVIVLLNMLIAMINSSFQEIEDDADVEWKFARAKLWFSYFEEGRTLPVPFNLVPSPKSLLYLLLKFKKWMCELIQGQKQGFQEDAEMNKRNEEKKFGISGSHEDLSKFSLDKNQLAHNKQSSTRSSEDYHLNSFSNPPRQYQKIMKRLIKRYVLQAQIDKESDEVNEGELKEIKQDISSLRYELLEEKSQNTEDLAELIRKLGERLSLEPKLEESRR

COc1ccc(-c2nn(-c3ccccc3C)cc2CNCc2cccnc2)cc1F
inactive: outcome [2] | outcome [3] | outcome [4] | outcome [5] | outcome [6] | outcome [7] | outcome [8] | outcome [9] | outcome [11] | outcome [12] | outcome [13] | outcome [14] | outcome [15] | outcome [16]
active: activation [1] 128% | activation [10] 33%

CCn1c(N2CCN(C(=S)NCC(C)C)CC2)nc2ccccc21
inactive: outcome [2] | outcome [3] | outcome [4] | outcome [5] | outcome [6] | outcome [7] | outcome [8] | outcome [9] | outcome [11] | outcome [13] | outcome [14] | outcome [15] | outcome [16]
active: activation [1] 98% | activation [10] 39.5% | activation [12] 27.9%

CCCCN(CC)CCCNC(=O)c1csc2c1CCCCC2
inactive: outcome [2] | outcome [3] | outcome [4] | outcome [5] | outcome [6] | outcome [7] | outcome [8] | outcome [9] | outcome [11] | outcome [13] | outcome [14] | outcome [15] | outcome [16]
active: activation [1] 211% | activation [10] 66.5% | activation [12] 78.6%

Cc1ccc(Cn2c(SCCN3CCCCC3)nc3c2c(=O)n(C)c(=O)n3C)cc1
inactive: outcome [2] | outcome [5] | outcome [6] | outcome [7] | outcome [8] | outcome [9] | outcome [10] | outcome [11] | outcome [13] | outcome [15] | outcome [16]
active: activation [1] 114% | potentiation [3] 8% | potentiation [4] 13% | activation [12] 8.42% | potentiation [14] 81%

O=C1c2ccccc2S(=O)(=O)c2cc(C(=O)N(c3ccccn3)c3ccccn3)ccc21
active: activation [1] 107% | activation [12] 99.8% | activation [15] 25.6%
inactive: outcome [2] | outcome [3] | outcome [4] | outcome [5] | outcome [6] | outcome [7] | outcome [8] | outcome [9] | outcome [10] | outcome [11] | outcome [13] | outcome [14] | outcome [16]

COc1ccc(C(CNC(=O)/C=C/c2c(Cl)nc3ccccn23)N(C)C)cc1 (centres undefined)
active: activation [1] 268% | activation [2] 153% | activation [10] 41% | activation [12] 7.37%
inactive: outcome [3] | outcome [4] | outcome [5] | outcome [6] | outcome [7] | outcome [8] | outcome [9] | outcome [11] | outcome [13] | outcome [14] | outcome [15] | outcome [16]

O=C(CC1C(=O)NCCN1Cc1ccc(-c2ccccc2)cc1)NCCc1ccccn1 (centres undefined)
inactive: outcome [2] | outcome [3] | outcome [4] | outcome [5] | outcome [6] | outcome [7] | outcome [8] | outcome [9] | outcome [10] | outcome [11] | outcome [13] | outcome [14] | outcome [15] | outcome [16]
active: activation [1] 142% | activation [12] 34%

COc1cccc(C(=O)OC2CCCN(C)C2)c1 (centres undefined)
inactive: outcome [3] | outcome [4] | outcome [5] | outcome [6] | outcome [7] | outcome [8] | outcome [9] | outcome [11] | outcome [13] | outcome [14] | outcome [15] | outcome [16]
active: activation [1] 135% | activation [2] 85% | activation [10] 43% | activation [12] 48.9%

CCC1CCCCN1S(=O)(=O)c1ccc(C(=O)N(CCCN(C)C)c2nc3cc4c(cc3s2)OCO4)cc1 (centres undefined)
inactive: outcome [2] | outcome [3] | outcome [4] | outcome [5] | outcome [6] | outcome [7] | outcome [8] | outcome [9] | outcome [10] | outcome [11] | outcome [13] | outcome [14] | outcome [15] | outcome [16]
active: activation [1] 191% | activation [12] 23.1%

Cc1c(Cl)cccc1NC(=S)NCC(c1cccnc1)N(C)C (centres undefined)
inactive: outcome [1] | outcome [3] | outcome [4] | outcome [5] | outcome [6] | outcome [7] | outcome [8] | outcome [9] | outcome [11] | outcome [12] | outcome [13] | outcome [14] | outcome [15] | outcome [16]
active: activation [2] 103% | activation [10] 47.5%

COc1ccc(CN2CCC(N(CCc3ccccc3)Cc3ccccc3)CC2)c(OC)c1
inactive: outcome [2] | outcome [3] | outcome [4] | outcome [5] | outcome [6] | outcome [7] | outcome [8] | outcome [9] | outcome [11] | outcome [12] | outcome [13] | outcome [14] | outcome [15] | outcome [16]
active: activation [1] 95% | activation [10] 44%

Cc1csc2c(N3CCN(C(=O)Nc4ccc(Cl)c(Cl)c4)CC3)ncnc12
inactive: outcome [2] | outcome [3] | outcome [4] | outcome [5] | outcome [6] | outcome [7] | outcome [8] | outcome [9] | outcome [10] | outcome [11] | outcome [13] | outcome [14] | outcome [15] | outcome [16]
active: activation [1] 115% | activation [12] 40.3%

Cc1ccc(C)c(NC(=S)NCC(c2ccccc2)N(C)C)c1 (centres undefined)
active: activation [1] 260% | activation [2] 127% | activation [10] 49% | activation [12] 93.2%
inactive: outcome [3] | outcome [4] | outcome [5] | outcome [6] | outcome [7] | outcome [8] | outcome [9] | outcome [11] | outcome [13] | outcome [14] | outcome [15] | outcome [16]

CCOC(=O)C1(Cc2cccc(F)c2)CCN(Cc2cnn(CC)c2)CC1
inactive: outcome [3] | outcome [4] | outcome [5] | outcome [6] | outcome [7] | outcome [8] | outcome [9] | outcome [11] | outcome [12] | outcome [13] | outcome [14] | outcome [15] | outcome [16]
active: activation [1] 118% | activation [2] 92% | activation [10] 51.5%
